Measured values published in PubChem BioAssay (Tox21).
Results filed as inconclusive are left out. Where a call stands in place of a potency, no number is given. A number with no mark means an inactive call. Activity calls are given as the source filed them. Calls come from the whole dose curve.

Test: p53 small molecule agonists, cell-based qHTS assay with human liver microsomes: qHTS cell viability counter screen (AID 1963579); note: nearly all actives have a fitted effect of over 45% in size
Conditions: p53RE-bla HCT-116 viability, ATP luminescence, 16 h, HLM; series mostly up to 66 µM
Source text: National Center for Advancing Translational Sciences [NCATS]
Division of Preclinical Innovation [DPI]
U.S. Environmental Protection Agency [EPA]
National Institutes of Environmental Health Sciences [NIEHS]
National Toxicology Program [NTP]
U.S. Food and Drug Administration [FDA]
p53, a tumor suppressor protein, is activated following cellular insult, including DNA damage and other cellular stresses. The activation of p53 regulates cell fate by inducing DNA repair, cell cycle arrest, apoptosis, or cellular senescence. The activation of p53, therefore, is a good indicator of DNA damage and other cellular stresses. […] The activation of the reporter gene under culture conditions can be detected by fluorescence intensity. This cell line was used to screen the Tox21 10K compound library in the condition of presence of human liver microsomes and to identify agonists that activate the p53 signaling pathway after in vitro metabolic activation (Ooka et al., Archive of Toxicology 96:1975-1987, 2022).
Tox21 Assay Protocol Summary:
The p53RE-bla cells were dispensed at 4,000cells/3ul/well in 1536-well black-clear bottom plates. After the assay plates were incubated at 37 C, 5% CO2 incubator for 5 hours, 23 nL of compounds dissolved in DMSO, positive controls or DMSO only was transferred to the assay plate. Following compound addition, 3 uL of human liver microsomes (XenoTech, Kansas City, KS) at final concentration of 0.5 mg/mL and 1uL of B-Nicotinamide adenine dinucleotide 2'-phosphate (NADPH) at final concentration of 0.5 mg/mL were transferred to the assay plate. The plates were incubated at 37 C for 16 hours. 1 uL of LiveBLAzer detection mixture was added to each well and the plates were incubated at room temperature in the dark for 2 h. Fluorescence intensity at 460 and 530 nm emission and 405 nm excitation were measured by an Envision plate reader. For cell viability readout that measures cytotoxicity, 4 ul/well of CellTiter-Glo reagent was added into the assay plates using a Flying Reagent Dispenser. After 30 min incubation at room temperature, the luminescence intensity in the plates was measured using a ViewLux plate reader.
Potency is the fitted concentration of half-maximal effect.

| SMILES | Potency | activity change, negative = cytotoxicity |
| --- | --- | --- |
| CC1=C(C)C(=O)C(C(CCCCCC(=O)O)c2ccccc2)=C(C)C1=O (stereo not given) | inactive |  |
| C[N+](C)(C)CCCCCCCCCC[N+](C)(C)C | inactive |  |
| CC(C)C/C=C(\C=O)c1ccccc1 | inactive |  |
| CN=C(NC#N)NCCSCc1csc(N=C(N)N)n1 | inactive |  |
| CCCOc1ccccc1-c1nc2n[nH]nc2c(=O)[nH]1 | inactive |  |
| COc1cc2c(cc1OC)-c1cc3ccc(OC)c(OC)c3c[n+]1CC2 | inactive |  |
| CCCCCCCC/C=C\CCCCCCCCN | inactive |  |
| C[C@H]1O[C@H](O[C@H]2[C@H](O)[C@@H](O)[C@@H](O[C@H]3[C@H](O)[C@@H](O)[C@H](O)O[C@@H]3CO)O[C@@H]2CO)[C@H](O)[C@@H](O)[C@@H]1N[C@H]1C=C(CO)[C@@H](O)[C@H](O)[C@H]1O | inactive |  |
| CCN[C@@H]1C[C@H](N)[C@@H](OC2OC(CN)=CCC2N)[C@H](O)[C@H]1O[C@H]1OC[C@](C)(O)[C@H](NC)[C@H]1O (stereo not given in full) |  | 1.03% [at 0.249 µM] |
| CC(=O)O[C@H]1C[C@@H]2CC[C@@H]3[C@H](CC[C@@]4(C)[C@H]3C[C@H]([N+]3(C)CCCCC3)[C@@H]4OC(C)=O)[C@@]2(C)C[C@@H]1N1CCCCC1 | inactive |  |
| CCCCCCCCC1CO1 (stereo not given) | inactive |  |
| CCCCCCCCCCCC[N+](C)(C)CCCCCCCCCCCC | inactive |  |
| CCCCCCCCCCCCCCCCCl |  | 0.42% [at 13.5 µM] |
| O=c1[nH]ncc2ccccc12 | inactive |  |
| C1=CCCC1 | inactive |  |
| NNc1nnc(NN)c2ccccc12 | inactive |  |
| CCCCCCCCOc1ccc(C(=O)O)cc1 | inactive |  |
| CC1=NN(c2ccc(C(=O)O)cc2)C(=O)C1 | inactive |  |
| Cc1cccc(CN2CCN(C(c3ccccc3)c3ccc(Cl)cc3)CC2)c1 (stereo not given) | inactive |  |
| CC1(C)CC(OC(=O)CCCCCCCCC(=O)OC2CC(C)(C)NC(C)(C)C2)CC(C)(C)N1 | 884 nM (active) |  |

| SMILES | Potency | activity change, negative = cytotoxicity |
| --- | --- | --- |
| CCC(=O)Nc1ccc(O)cc1 | inactive |  |
| NC(=O)c1cn(Cc2c(F)cccc2F)nn1 | inactive |  |
| c1ccc2c(CC3=NCCN3)cccc2c1 | inactive |  |
| CCCCCCCCCCCCCCCC[N+](C)(C)CCN(Cc1ccc(OC)cc1)c1ncccn1 | inactive |  |
| COC(=O)C(C)(C)C | inactive |  |
| C[N+](C)(C)CCOC(=O)CCC(=O)OCC[N+](C)(C)C | inactive |  |
| CN1CCN(c2c(F)cc3c(=O)c(C(=O)O)cn(CCF)c3c2F)CC1 | inactive |  |
| CNS(=O)(=O)Cc1ccc2[nH]cc(CCN(C)C)c2c1 | inactive |  |
| CCN(CC)CCNc1ccc(CNC=O)c2sc3ccc(OC)cc3c(=O)c12 | inactive |  |
| CCCCCCCCCCCCCC=O |  | -3.87% [at 5.99 µM] |
| COC(=O)c1cc(C(=O)OC)cc(S(=O)(=O)O)c1 | inactive |  |
| CCc1nn(C2CCCCC2)c2cc(C3(C#N)CCC(C(=O)O)CC3)ccc12 (stereo not given) | inactive |  |
| CC(C)(C)c1cc(C=O)cc(C(C)(C)C)c1O | inactive |  |
| CCN(CC)CCOC(=O)C1(c2ccccc2)CCCC1 | inactive |  |
| OC[C@@H](O)[C@@H](O)CO | inactive |  |
| CN1C[C@H](C(=O)N[C@]2(C)O[C@@]3(O)[C@@H]4CCCN4C(=O)[C@H](Cc4ccccc4)N3C2=O)C[C@@H]2c3cccc4[nH]cc(c34)C[C@H]21 | inactive |  |
| COc1c(C)c2c(c(O)c1C/C=C(\C)CCC(=O)OCCN1CCOCC1)C(=O)OC2 | inactive |  |
| C[Si]1(C)O[Si](C)(C)O[Si](C)(C)O1 | inactive |  |
| CC(C)(C(=O)c1cccnc1)c1cccnc1 | inactive |  |
| C=CC(=C)CC/C=C(\C)CCC=C(C)C |  | 1.39% [at 13.5 µM] |
